Fam108B inh: blocks mouse Fam108B hydrolase in RBBP9 counter-screen; recombinant Fam108B, FP-Rh probe fluorescence polarization; inhibition, % at 9.51 µM; hit rate 0.33% among 300,000;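 active = inhibition above the screen mean inhibition plus 3 SD, computed separately per campaign, cut at about 18% in these data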;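 also: inhibitors lower polarization as less probe binds the enzyme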
PREPL inh: inhibitors of human prolyl oligopeptidase-like enzyme PREPL | Q4J6C6 | recombinant PREPL, fluorescence polarization activity-based probe | inhibition, % at 5.96 µM | hit rate 0.68% among 320,000 | AID 2751; in the data active = inhibition above about 43%
PME-1 inh: PME-1 (human) inhibition | Q9Y570 | recombinant PME-1, FP-Rh probe fluorescence polarization | inhibition, % at 5.9 µM | hit rate 0.53% among 320,000;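 active = inhibition above the campaign mean of all compounds plus 3 SD, cut at about 26% in these data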;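 also: competitive labeling of PME-1 active site by serine hydrolase directed probe; inhibitors block probe labeling so polarization falls and inhibition rises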
LYPLA2 inh: blocks human lysophospholipase 2, a PME1 counter-screen | O95372 | recombinant LYPLA2, FP-Rh probe fluorescence polarization | inhibition, % at 5.9 µM | hit rate 0.38% among 320,000;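 active = inhibition above the screen-wide mean plus 3 SD, limit set per campaign, cut at about 26% in these data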
Target sequence (O95372 whole entry, looked up): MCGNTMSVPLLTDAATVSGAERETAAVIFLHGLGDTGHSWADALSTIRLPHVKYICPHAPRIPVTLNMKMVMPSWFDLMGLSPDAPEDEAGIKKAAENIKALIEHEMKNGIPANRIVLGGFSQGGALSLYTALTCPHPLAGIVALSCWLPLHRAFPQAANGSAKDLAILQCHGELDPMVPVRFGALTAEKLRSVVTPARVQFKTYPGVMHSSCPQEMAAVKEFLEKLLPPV
LYPLA1 inh: blocks human lysophospholipase 1, a PME1 counter-screen; recombinant LYPLA1, FP-Rh probe fluorescence polarization; inhibition, % at 5.9 µM; hit rate 0.16% among 320,000; AID 2174; O75608;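 active = inhibition above the mean of all tested compounds plus 3 SD, set per campaign, cut at about 14% in these data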;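 also: inhibitors block serine hydrolase probe labeling of LYPLA1 so polarization falls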
Target sequence (O75608 whole entry, looked up): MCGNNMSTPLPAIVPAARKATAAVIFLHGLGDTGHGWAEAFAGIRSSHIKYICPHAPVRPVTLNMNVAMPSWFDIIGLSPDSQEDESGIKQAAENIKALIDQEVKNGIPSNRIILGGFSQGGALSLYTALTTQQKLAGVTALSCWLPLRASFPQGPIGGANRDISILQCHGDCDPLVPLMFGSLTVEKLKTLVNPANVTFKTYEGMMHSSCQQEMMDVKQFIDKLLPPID
GSTO1 inh: blocks human GSTO1 in RBBP9 counter-screen | P78417 | recombinant GSTO1, activity-based probe fluorescence polarization | inhibition, % at 5.96 µM | hit rate 1.1% among 300,000 | AID 1974;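 active = inhibition above the campaign mean inhibition plus 3 SD, cut at about 35% in these data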
GSTO1 inh conf: confirmation of human GSTO1 inhibitors. shares compounds with GSTO1 inh. recombinant GSTO1, probe fluorescence polarization. inhibition, % at 5.96 µM. hit rate 54% among 2,400. AID 2176;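 active = inhibition above the primary screen's cutoff, its mean inhibition plus 3 SD, cut at about 35% in these data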;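 also: loss of polarization as inhibitors block binding of rhodamine sulfonate ester activity probe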
Of the large screens only hits and unclear results are named; the others gave an inactive call (follow-up assays come after a bar, where shown). In the library only some 1.9% were active in any assay of this set; here they are far more common.

NC(=O)c1cc([N+](=O)[O-])ccc1NCc1ccc(O)cc1	none
COc1ccc(NS(=O)(=O)c2cccc(C(=O)NNC(=O)c3ccccc3O)c2)cc1	GSTO1 inh 47 | GSTO1 inh conf inactive
O=c1[nH][nH]c(-c2ccccc2O)c1C(C[N+](=O)[O-])c1ccc(Br)cc1 (stereo not given)	none
CN(C)c1cccc2c1c(NS(=O)(=O)c1cn(C)cn1)nn2C	GSTO1 inh 53.9 | GSTO1 inh conf inactive
O=c1c2c([N+](=O)[O-])cc([N+](=O)[O-])cc2sn1-c1ccc(Br)cc1	GSTO1 inh 38 | GSTO1 inh conf inactive
CC(C)=NNC(=O)c1c(O)c2ccccc2[nH]c1=O	GSTO1 inh 42.0 | GSTO1 inh conf inactive
Cc1ccccc1OCc1n(CC(=O)OC2CC(C)CCC2C(C)C)c2ccccc2[n+]1C (stereo not given)	none
Cc1cc(C)cc(NC(=O)CCc2c(C)nn(-c3ccc(N4CCCCC4)nn3)c2C)c1	GSTO1 inh 67.0 | GSTO1 inh conf inactive
Cc1c(C(=O)c2no[n+]([O-])c2C(=O)c2cnn(C)c2C)cnn1C	GSTO1 inh 39.7 | GSTO1 inh conf inactive
O=C1CC(O)(C(F)F)Oc2ccc3ccccc3c21 (stereo not given)	GSTO1 inh 51.0 | GSTO1 inh conf 44.0
O/N=C/c1cc(Cl)ccc1OCc1cccc2ccccc12	none
COc1ccc(/C(C)=N/Nc2cccc(C(=O)O)c2)cc1OC	none
COc1ccc(N(CC(=O)Nc2cc(Cl)ccc2C)S(=O)(=O)c2c(C)n[nH]c2C)cc1	none
O=C(COC(=O)c1ccc[nH]c1=O)NC1CC1	none (no result: Fam108B inh, PME-1 inh, LYPLA2 inh, LYPLA1 inh, GSTO1 inh)
CC(=O)c1c(C)[nH]c(C(=O)COC(=O)c2ccc(C)s2)c1C	none (no result: Fam108B inh, PME-1 inh, LYPLA2 inh, LYPLA1 inh, GSTO1 inh)
Cc1nnc(N/N=C/c2ccccc2O)n1N	GSTO1 inh 71.7 | GSTO1 inh conf inactive
COC(=O)CCC(=O)OC1(C)C(=O)C=C2C=C(C3CC3)N(CCCOC(C)C)C=C2C1=O (stereo not given)	GSTO1 inh 58.8 | GSTO1 inh conf inactive
Cc1nn(CC(=O)N(C)c2c(N)n(Cc3ccccc3)c(=O)[nH]c2=O)c(C)c1[N+](=O)[O-]	none (no result: Fam108B inh, GSTO1 inh)
O=[N+]([O-])c1cc([N+](=O)[O-])c(Oc2cc(F)cc(F)c2)cc1NN1CCCCC1	none
O=C(O)CC(CCc1ccccc1)OC1OC(CO)C(O)C(O)C1O (stereo not given)	GSTO1 inh 52.7 | GSTO1 inh conf inactive
COc1ccc(OCC(=O)NCCNC(=O)c2cccnc2)cc1	none
COc1ccc(S(=O)(=O)n2oc(=O)cc2-c2ccccc2)cc1OC	GSTO1 inh 40.3 | GSTO1 inh conf inactive
O=C(N=Nc1c(O)[nH]c2ccc([N+](=O)[O-])cc12)c1ccccc1Cl	GSTO1 inh 45.0 | GSTO1 inh conf inactive
COc1ccc(NC(=S)NC(NC(=O)CCl)C(Cl)(Cl)Cl)c([N+](=O)[O-])c1 (stereo not given)	GSTO1 inh 92 | GSTO1 inh conf 97
O=C(COc1ccc(-c2nnco2)cc1)N1CCOCC1	none (no result: Fam108B inh, PME-1 inh, LYPLA2 inh, LYPLA1 inh, GSTO1 inh)
CN(C)c1ccc(N2CN=C3SCC(=O)N3C2)cc1	GSTO1 inh 72.1 | GSTO1 inh conf inactive
CC(=O)c1c(C)nc(-c2ccc(Cl)cc2)nc1N=CN(C)C	GSTO1 inh 38.2 | GSTO1 inh conf inactive
CC(C)C(=O)Nc1ccc(C(=O)NNC(=S)NC(=O)c2ccco2)cc1	GSTO1 inh 45.5 | GSTO1 inh conf inactive
C[C@@H]1COC(=O)[C@@H](Cc2ccc(F)cc2)CC/C=C\C[C@@H](CC(=O)NCCO)C(=O)N1	none (no result: Fam108B inh, PME-1 inh, LYPLA2 inh, LYPLA1 inh, GSTO1 inh)
O=C(Nc1ccc(Cl)c(Cl)c1)Nc1ccc(N2CCCC2)c(S(=O)(=O)Nc2ccccc2Cl)c1	none
O=C(N1CCc2[nH]c3ccccc3c2C1)C(F)(F)F	GSTO1 inh 87.8 | GSTO1 inh conf inactive
CCn1c(-c2ccccc2Cl)nn(CC(=O)Nc2cc(Cl)ccc2Cl)c1=S	GSTO1 inh 38 | GSTO1 inh conf inactive
Nc1nc2n(n1)C(c1ccccc1)CC(c1ccc(F)cc1)N2 (stereo not given)	none
O=C(COC(=O)Cc1n[nH]c(=O)c2ccccc12)NNC(=O)c1ccc(Cl)cc1	none (no result: Fam108B inh, GSTO1 inh)
Cc1n[nH]c(=S)n1/N=C/c1c(O)ccc2ccccc12	GSTO1 inh 59 | GSTO1 inh conf inactive
Cc1c(N)cccc1[N+](=O)[O-]	none (no result: Fam108B inh, GSTO1 inh)

Compound activity deposited in PubChem by The Scripps Research Institute Molecular Screening Center.
